Source: PubChem BioAssay
Activity calls are given as the source filed them.

Experiments:
[1] = E. coli DRC41 culture turbidity changes, primary screen, E. coli filamentation inducer project, strain DRC41, OD650, 48 h (AID 1152);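 also: E. coli MC1000 strain DRC41 lacking acrAB efflux pump and sulA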; conditions: E. coli DRC41 (acrAB sulA), higher = more signal, called active from +8 up or from −8 down
[2] = small-molecule binders of probe aLefty1, primary screen, biochemical, small-molecule microarray, 635/667 nm fluorescence (AID 1153); conditions: higher = more signal;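 also: score merges spot fluorescence with signal-to-noise ratio from the scanned slide images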
[3] = PSAC antagonists in infected red cells, primary screen, cell-based, P. falciparum Indochina, OD700, 1 h (AID 1154); conditions: P. falciparum Indochina infected RBC osmotic lysis, higher = more signal, called active from +8 up or from −8 down
[4] = PSAC antagonists in infected red cells, primary screen, cell-based, P. falciparum Indochina, OD700, 2 h (AID 1155);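 also: lysis reports solute entry through the parasite surface anion channel PSAC; channel blockers reduce lysis of infected cells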; conditions: P. falciparum Indochina infected erythrocytes, osmotic lysis OD700; higher = more signal, called active from +8 up or from −8 down
[5] = osmotic lysis modulators in infected erythrocytes, primary screen, PSAC antagonist project, cell-based, P. falciparum Indochina, OD700, 3 h (AID 1156); conditions: higher = more signal, called active from +8 up or from −8 down
[6] = PSAC antagonists in infected red cells, primary screen, cell-based, P. falciparum Indochina, OD700, 18 h (AID 1157); conditions: P. falciparum Indochina infected erythrocytes, osmotic lysis OD700, 18 h; higher = more signal, called active from +8 up or from −8 down
[7] = modulators of S6 phosphorylation in cells, primary screen, cell-based, A549, cytoblot, luminescence, serum-stimulated (AID 1158); conditions: A549 phospho-S6 cytoblot, 5 h, higher = more signal;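 also: serum-stimulated A549 lung adenocarcinoma cells; signal is phosphorylated S6 detected by cytoblot immunostaining with HRP secondary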
[8] = molecular target: NADPH oxidase 2 (Homo sapiens) (UniProt P04839); assay: NOX2-dependent H2O2 signal modulators, primary screen, NOX inhibitor project, cell-based, HEK293-NOX2, PMA-stimulated, Amplex Red fluorescence (AID 1159); conditions: 45 min, higher = more signal, called active from +8 up or from −8 down; also: test concentration not given here
[9] = molecular target: NADPH oxidase 4 (Homo sapiens) (UniProt Q9NPH5); assay: NOX4-dependent H2O2 signal modulators, primary screen, NOX inhibitor project, cell-based, HEK293-NOX4, tetracycline-induced, Amplex Red fluorescence (AID 1160); conditions: 45 min, higher = more signal, called active from +8 up or from −8 down
[10] = molecular target: NADPH oxidase 5 (Homo sapiens) (UniProt Q96PH1); assay: NOX5-dependent H2O2 signal modulators, primary screen, NOX inhibitor project, cell-based, HEK293-NOX5, Amplex Red fluorescence (AID 1161); conditions: HEK293-NOX5, ionomycin, 45 min, higher = more signal
NADPH oxidase 5 (Homo sapiens), sequence (Q96PH1 whole entry, looked up): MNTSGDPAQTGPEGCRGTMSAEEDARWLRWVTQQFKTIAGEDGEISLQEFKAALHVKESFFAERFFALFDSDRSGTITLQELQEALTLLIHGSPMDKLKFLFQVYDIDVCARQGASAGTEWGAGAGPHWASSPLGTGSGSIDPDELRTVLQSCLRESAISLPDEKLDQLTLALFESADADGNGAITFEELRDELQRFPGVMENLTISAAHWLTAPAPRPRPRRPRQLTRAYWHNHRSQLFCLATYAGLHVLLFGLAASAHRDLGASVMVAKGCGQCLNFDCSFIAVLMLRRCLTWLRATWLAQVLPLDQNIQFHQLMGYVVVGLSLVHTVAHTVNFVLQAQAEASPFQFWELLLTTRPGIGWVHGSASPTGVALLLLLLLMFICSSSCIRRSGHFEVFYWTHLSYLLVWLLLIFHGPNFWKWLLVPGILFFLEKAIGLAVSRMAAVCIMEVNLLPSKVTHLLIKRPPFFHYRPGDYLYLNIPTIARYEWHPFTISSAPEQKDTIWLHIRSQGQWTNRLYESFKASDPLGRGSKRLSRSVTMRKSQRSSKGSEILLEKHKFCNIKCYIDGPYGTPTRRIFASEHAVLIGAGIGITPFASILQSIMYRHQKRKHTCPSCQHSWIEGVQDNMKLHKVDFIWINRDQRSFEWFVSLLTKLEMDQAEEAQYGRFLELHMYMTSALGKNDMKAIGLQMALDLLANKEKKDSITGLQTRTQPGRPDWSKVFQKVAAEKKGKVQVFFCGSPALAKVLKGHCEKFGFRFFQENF

NADPH oxidase 2 (Homo sapiens), sequence (P04839 whole entry, looked up): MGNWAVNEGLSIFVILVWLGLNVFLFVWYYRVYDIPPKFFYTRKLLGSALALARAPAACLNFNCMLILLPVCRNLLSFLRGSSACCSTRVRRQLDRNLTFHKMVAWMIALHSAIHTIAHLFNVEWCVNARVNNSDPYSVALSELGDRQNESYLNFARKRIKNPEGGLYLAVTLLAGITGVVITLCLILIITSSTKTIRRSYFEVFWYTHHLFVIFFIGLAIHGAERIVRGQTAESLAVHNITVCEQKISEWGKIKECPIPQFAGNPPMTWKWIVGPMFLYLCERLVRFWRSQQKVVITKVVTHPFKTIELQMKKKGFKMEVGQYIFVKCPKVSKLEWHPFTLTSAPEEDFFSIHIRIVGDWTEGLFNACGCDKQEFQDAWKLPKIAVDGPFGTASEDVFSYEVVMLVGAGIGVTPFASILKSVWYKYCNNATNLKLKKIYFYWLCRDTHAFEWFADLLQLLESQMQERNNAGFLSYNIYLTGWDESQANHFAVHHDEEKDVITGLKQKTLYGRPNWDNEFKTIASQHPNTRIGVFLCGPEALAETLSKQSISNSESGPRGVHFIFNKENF
NADPH oxidase 4 (Homo sapiens), sequence (Q9NPH5 whole entry, looked up): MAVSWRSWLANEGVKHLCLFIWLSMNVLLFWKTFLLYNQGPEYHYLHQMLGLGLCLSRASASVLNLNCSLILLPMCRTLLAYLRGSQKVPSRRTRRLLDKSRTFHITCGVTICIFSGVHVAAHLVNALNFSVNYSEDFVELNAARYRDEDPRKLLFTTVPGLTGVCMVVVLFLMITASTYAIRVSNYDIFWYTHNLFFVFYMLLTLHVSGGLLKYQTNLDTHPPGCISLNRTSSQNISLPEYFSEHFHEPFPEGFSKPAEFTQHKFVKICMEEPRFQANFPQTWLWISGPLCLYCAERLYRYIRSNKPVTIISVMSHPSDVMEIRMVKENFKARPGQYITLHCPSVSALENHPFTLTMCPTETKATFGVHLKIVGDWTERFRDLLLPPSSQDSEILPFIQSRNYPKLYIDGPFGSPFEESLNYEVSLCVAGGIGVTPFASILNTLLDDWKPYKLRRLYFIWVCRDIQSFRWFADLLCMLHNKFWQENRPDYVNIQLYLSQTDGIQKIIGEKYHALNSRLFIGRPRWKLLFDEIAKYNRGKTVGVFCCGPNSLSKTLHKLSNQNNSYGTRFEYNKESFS

Row | Structure (SMILES) | z-score [1] | composite z-score [2] | z-score [3] | z-score [4] | z-score [5] | z-score [6] | z-score [7] | z-score [8] | z-score [9] | z-score [10]
1 | COC(=O)[C@@H]1CC[C@H](C)[C@@H](c2ccc(C)cc2)N1C(=O)c1ccc(C=NO[C@H](C)c2cn([C@@H]3COC[C@H]3O)nn2)cc1 | 0.153 (inactive) | 0.109 | 22.6 (active) | 3.19 (inactive) | 0.615 (inactive) | 1.52 (inactive) | -0.477 | -0.166 (inactive) | 0.124 (inactive) | 0.196
2 | COC(=O)[C@H](C)NC(=O)CCC1CC(OC(=O)NCCc2ccc(F)cc2)CC2(CCCC(COC(=O)NCc3cccc(C(F)(F)F)c3)O2)O1 (stereo not given in full) | 0.419 (inactive) | -0.181 | 9.11 (active) | 0.445 (inactive) | -0.45 (inactive) | 0.125 (inactive) | -0.416 | 1.23 (inactive) | -1.65 (inactive) | -1.14
3 | CO[C@H]1COC(=O)CC=C[C@@H](C)[C@H](OC)COC(=O)[C@@H]2CCCN2C(=O)CC=C[C@@H]1C | 0.544 (inactive) | 0.114 | -0.0903 (inactive) | -0.289 (inactive) | -0.32 (inactive) | -0.0159 (inactive) | 1.14 | 0.833 (inactive) | 0.196 (inactive) | 0.0432
4 | CCOC(=O)[C@H](Cc1ccccc1)NC(=O)CCC1CC(OC(=O)NCc2cccc3ccccc23)CC2(CCCC(COC(=O)NCc3ccccc3)O2)O1 (stereo not given in full) | -1.32 (inactive) | 0.0935 | 4.71 (inactive) | 0.55 (inactive) | -0.562 (inactive) | -0.2 (inactive) | 3.91 | -1.59 (inactive) | -1.2 (inactive) | -1.7
5 | O=C1C[C@@H](O)[C@@H](O)[C@@H]2[C@@H]3C(=O)N(c4cccc(Oc5ccccc5)c4)C(=O)[C@@H]3CC[C@H]12 | -0.367 (inactive) | 0.0446 | 0.429 (inactive) | 0.0618 (inactive) | -0.195 (inactive) | -0.0653 (inactive) | -0.875 | -0.0166 (inactive) | 0.6 (inactive) | 0.124
6 | CC(C)[C@@H](OCc1ccccc1)[C@H](C)C=NOC[C@@H](O)COCc1ccco1 | 0.776 (inactive) | -0.866 | 0.726 (inactive) | -0.332 (inactive) | -0.302 (inactive) | -0.0498 (inactive) | 0.0388 | -0.0623 (inactive) | 0.402 (inactive) | -0.548
7 | CCOC(=O)NN=C1C[C@@H](O)[C@@H](O)[C@@H]2[C@@H]3C(=O)N(C(C)(C)C)C(=O)[C@@H]3CC[C@H]12 | 1.04 (inactive) | 0.0701 | 0.521 (inactive) | 0.16 (inactive) | 0.786 (inactive) | 0.18 (inactive) | 0.698 | -1.89 (inactive) | 0.644 (inactive) | 0.0282
8 | O=C1OCCC=C1C(O)CCc1ccccc1 (stereo not given) | -0.27 (inactive) | -0.057 | 0.512 (inactive) | -0.57 (inactive) | -0.177 (inactive) | -0.193 (inactive) | -0.136 | -0.428 (inactive) | 0.0181 (inactive) | 0.111
9 | C[C@@H](ON=C1[C@H]2CCn3c(=O)n(-c4ccccc4)c(=O)n3[C@H]2[C@H](O)[C@@H]2O[C@H]12)c1cn([C@@H]2COC[C@H]2O)nn1 | -0.212 (inactive) | -0.255 | 0.595 (inactive) | 0.277 (inactive) | 0.0251 (inactive) | 0.122 (inactive) | -0.574 | -0.183 (inactive) | -0.242 (inactive) | -0.461
10 | COC(=O)CC=C[C@@H](C)[C@@H](C=NOC[C@@H](O)[C@H]1O[C@@H]2OC(C)(C)O[C@@H]2[C@H]1O)NS(=O)(=O)c1ccc(C)cc1 | 0.463 (inactive) | 0.165 | -0.0598 (inactive) | 0.0216 (inactive) | -0.268 (inactive) | 0.0967 (inactive) | -0.979 | 0.214 (inactive) | 0.171 (inactive) | 0.829
11 | COC(=O)CC=C[C@@H](C)[C@H](OCc1cccc(-c2ccccc2)c1)C1CCCCC1 | -0.249 (inactive) | -0.289 | 1.56 (inactive) | 1.02 (inactive) | 0.0674 (inactive) | 0.367 (inactive) | -0.484 | -0.491 (inactive) | 0.228 (inactive) | -0.471
12 | COC(=O)CC=C[C@@H](C)[C@@H](C=NOCC[C@@H]1C=C[C@H](OC(C)=O)[C@@H](COC(C)=O)O1)NS(=O)(=O)c1ccc(C)cc1 | 0.385 (inactive) | 0.212 | 0.944 (inactive) | 0.107 (inactive) | -0.113 (inactive) | 0.196 (inactive) | -0.879 | 0.174 (inactive) | 0.911 (inactive) | -0.075
13 | C=Cc1ccc([C@H]2N[C@H](C(=O)O)CC[C@@H]2C)cc1 | 0.374 (inactive) | -0.338 | -0.27 (inactive) | -0.344 (inactive) | -1.26 (inactive) | -0.267 (inactive) | -0.599 | 1.06 (inactive) | -0.0223 (inactive) | 0.0584
